Assay outcomes deposited in PubChem BioAssay by several laboratories.
Rows were chosen to be rich in hits. Some 1.9% of all compounds tested hit in one or more screens of this group.
Efa HMGR inh = blocks class II HMG-CoA reductase of Enterococcus faecalis; purified E. faecalis HMGR, NADPH absorbance 340 nm kinetic; inhibition, % at 10 µM; actives 0.41% (n = 190,000); AID 1066;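 active means inhibition above a set limit, the median over all tested compounds plus 3 SD, cut at about 9.5% in these data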;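 further: enzyme runs in reverse so mevalonate oxidation gives rising NADPH absorbance; 0% = complete reaction with DMSO and 100% = background rate lacking mevalonate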
INS promoter inh = TRM-6 insulin promoter activity inhibition | TRM-6 cells (human fetal islet line), insulin promoter-eGFP reporter, imaging; reporter expression induced with tamoxifen | inhibition, % at 2 µM | actives 0.9% (n = 130,000);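 active means inhibition above the mean plus 3 SD, with well images judged a real hit on visual review, cut at about 60% in these data, passing the limit was not always enough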
Autophagy HCS = modulators of autophagy; MEF GFP-LC3 puncta imaging; test concentration mostly 10 µM; calls only at 10 µM (by protocol); actives 0.98% (n = 190,000); AID 463193;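 active means percentage of spot-positive cells more than 3 SD above its plate mean, without a fluorescence outlier flag or 80% toxicity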;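 further: spot-positive cell cutoff set from DMSO-treated cells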
Insulin prom up = MIN6 insulin promoter up-regulation; z-score at 5 µM; actives 0.3% (n = 190,000); MIN6 insulin promoter-GFP reporter, high-content imaging; active compounds read high; AID 1625;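 active means z-score above 3 at 5 µM with at least 500 cells counted in the well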
* = called active by the depositor; i = inactive; ? = inconclusive; nt = no result given; + = active, no number.

SMILES	Efa HMGR inh	INS promoter inh	Autophagy HCS	Insulin prom up
Nc1ccc(S(=O)(=O)c2ccc(Cl)cc2)cc1	-1.4	35.7	i	nt
O=C(Nc1cc(S(=O)(=O)N2CCCCC2)ccc1Cl)c1ccccc1NS(=O)(=O)c1ccc(F)cc1	-5.0	i	+	-2.03
O=C(COc1ccc(Cl)cc1)NCc1nnc(SCC(=O)Nc2ccccc2)o1	-6.2	-25.4	i	0.06
O=C(CSc1nc2c(sc3ccccc32)c(=O)n1CCc1ccccc1)NCc1ccco1	-1.1	-36.1	+	0.54
CCN1/C(=C\c2ccc3cc(C)ccc3[n+]2CC)Sc2cc(C)c(C)cc21	0.1	-412.8	+	?
O=C(/C=C/c1ccco1)NC(=S)Nc1ccccc1N1CCCC1	-8.2	5.0	i	3.08*
C#CCSc1nc2ccccc2n1C(=O)c1ccc(S(=O)(=O)N2CCCCC2)cc1	-8.8	76.0*	i	-0.14
CCOc1ccc(OCC(=O)Nc2ccc(OC)cc2[N+](=O)[O-])cc1	-5.9	nt	i	0.45
Cc1ccc(S(=O)(=O)N2c3ccccc3CC2C)cc1 (configuration not stated)	-8.0	nt	i	-1.22
Cc1cc(-c2ccccc2)nc(N(C)N)c1S(C)(=O)=O	11.0*	55.6	i	-0.33
O=C1Nc2ccc(F)cc2C12Nc1ccccc1-c1nnc(SCc3ccccc3)nc1O2 (configuration not stated)	0.8	75.0*	i	nt
CN(C)c1ccc(C2CC(c3ccccc3)=Nc3nc(-c4ccccc4)cn32)cc1 (configuration not stated)	-3.2	3.5	i	-0.02
CCO[C@@H]1OC(C(=O)N2CCN(C)CC2)=C[C@H](c2ccc(C(F)(F)F)cc2)[C@H]1CCCO	-0.1	nt	i	0.29
CCC(C)(C)C(=O)Nc1ccc(OC)cc1[N+](=O)[O-]	-3.1	100.0*	i	0.13
O=C(c1ccccn1)N1CC=C(c2ccccc2)CC1	2.4	-5.6	i	-0.46
COc1cc(NC(=O)c2cccc(Br)c2)nc(OC)n1	-0.2	nt	i	1.73
CC(NC(=O)Cc1cccc(C(F)(F)F)c1)c1ccc(F)cc1 (configuration not stated)	-3.3	nt	i	0.04
COC(=O)c1ccc(COC(=O)CNS(=O)(=O)c2ccc(C)cc2)cc1	2.5	73.0*	i	-0.18
COc1ccc(OC)c(CNC(=O)Cc2c(C(=O)O)[nH]c3ccc(Cl)cc23)c1	1.3	77.8*	i	1.32
COc1ccc(NC(=O)N2CCCCC2)cc1	-0.5	80.0*	i	-0.18
COC(=O)c1cn(NC(=O)C2COc3ccccc3O2)c(=O)c2ccccc12 (configuration not stated)	-6.7	nt	i	2.11
O=[N+]([O-])c1ccccc1S(=O)(=O)NC1CCCC1	-3.9	42.9	i	0.46
CN(C)C(=O)C1C2NC(=S)N(c3cccc(Cl)c3)C1(C)Oc1ccc(Cl)cc12 (configuration not stated)	-4.9	-6.7	i	3.51*
O=C(N/N=C/C(Br)=C\c1ccccc1)c1n[nH]c2c1CCC2	1.9	-38.9	+	?
COc1ccc(CCNC(=O)CCN2C(=O)c3cccc4cccc(c34)C2=O)cc1OC	-6.3	nt	i	0.08
SMILES	Efa HMGR inh	INS promoter inh	Autophagy HCS	Insulin prom up
CCCn1nc(C(=O)OCC(=O)NC(C)c2ccccc2)c2ccccc2c1=O (configuration not stated)	4.8	nt	i	-0.53
O=C(Nc1ccncc1)c1ccc(C(=O)Nc2ccncc2)cc1	18.2*	58.3	i	-1.72
CCC12CN3CC(CC)(CN(C1)C3c1c(O)ccc3ccccc13)C2=O (configuration not stated)	-2.0	25.0	+	nt
OCCC1CN(Cc2nc3ccc(F)cc3[nH]2)CCN1C1CCCC1 (configuration not stated)	nt	nt	nt	-0.43
CC(=O)Nc1cccc(OCC(=O)Nc2sccc2C(N)=O)c1	nt	nt	nt	-0.15
CCc1nc(NCCCN2CCOCC2)c2oc3ccccc3c2n1	-4.0	61.1	i	-0.03
COc1ccc(C(=O)CN2C(=O)c3ccccc3C2=O)cc1	nt	nt	nt	0.32
Cc1ccccc1N1C(=O)CN(Cc2sccc2C)C1=S	-4.5	-84.0	i	0.5
COc1ccc(/C=N/Nc2ccc([N+](=O)[O-])cc2S(=O)(=O)N2CCN(C)CC2)cc1	3.7	nt	+	0.19
O=C(NCCO)C1CCN(C(=O)c2ccc(-c3ccccc3)cc2)CC1	3.3	nt	i	0
CCOC(=O)c1sc(NC(=O)c2c(C)noc2C)c(C(=O)OCC)c1C	nt	31.6	+	nt
Cc1[nH]c2c([N+](=O)[O-])cccc2c1C	nt	nt	nt	0.04
O=[N+]([O-])c1ccccc1N/N=C/c1c[nH]c2ccccc12	-8.9	40.0	i	nt
COc1cccc(-c2ccc(SCC(=O)c3ccccc3)nn2)c1	-4.3	77.8*	i	0.28
CCCN1C(=O)/C(=C\C=C2/Sc3ccccc3N2CC)SC1=S	-1.5	-387.8	i	0.32
CC(=O)NC(Cc1ccc(C)cc1)C(=O)NC1CCN(C(=O)c2ccc([N+](=O)[O-])cc2)CC1 (configuration not stated)	4.1	nt	i	0.09
O=C(CSc1nnc2c3ccccc3c3ccccc3c2n1)Nc1ccccc1	-1.6	nt	+	-0.67
COc1ccc2nc(NC(=O)c3cc(S(=O)(=O)N4CCOCC4)ccc3C)sc2c1	0.1	31.2	i	nt
CCN1CCCc2cc(CN(CCN3CCOCC3)C(=S)Nc3ccccc3C)ccc21	10.2*	8.3	i	0.06
COc1cccc2c1OC1(C)CC2NC(=O)N1 (configuration not stated)	1.6	-7.0	i	-0.47
Cc1ccc(N2CCN(S(=O)(=O)N3CCCCC3)CC2)cc1Cl	-0.2	70.3*	i	0.38
COc1cc2ncc(C(=O)c3ccccc3)c(N3CCN(Cc4ccccc4)CC3)c2cc1OC	nt	nt	nt	0.28
COCCSc1ccccc1C(=O)Nc1ccc(Cl)cc1	0.8	nt	i	-1
CN(C)c1ccc(C(=O)/C=C/c2ccc(Br)cc2)cc1	-5.5	11.7	i	-0.01
O=C1OC(c2ccccc2)/C(=C(/O)c2ccc(Cl)cc2)C1=O (configuration not stated)	-6.3	75.0*	i	nt
SMILES	Efa HMGR inh	INS promoter inh	Autophagy HCS	Insulin prom up
CSc1nc(N)n2nc(-c3ccc(Cl)cc3)cc2n1	nt	nt	nt	-0.48
O=C(NNc1c(Cl)cccc1Cl)c1cccs1	nt	nt	nt	-0.32
Nc1nccc(-c2ccc(-n3cnc4ccccc43)cc2)n1	-1.8	nt	i	-0.56
Cc1cc(=O)oc2cc(OCC(=O)OCC(=O)N(C)C3CCS(=O)(=O)C3)ccc12 (configuration not stated)	nt	nt	nt	-0.21
N#Cc1c(NC(=O)CCn2cnc3ccccc3c2=O)oc(-c2ccccc2)c1-c1ccccc1	-0.8	75.0*	i	nt
Nc1cccc(Oc2ccc([N+](=O)[O-])cc2)c1	10.1*	-30.8	i	0.09
COC(=O)C1=C(C)N(c2cc(Cl)cc(Cl)c2)C(=O)C1	-3.2	nt	i	-0.34
CC(C)C(=O)Nc1ccc([N+](=O)[O-])c(C(F)(F)F)c1	-4.6	86.7*	i	-0.2
COc1cccc(CNCCc2c[nH]c3ccccc23)c1OCc1ccccc1	-1.0	nt	i	-1.4
O=C(Nc1nc2c(s1)CN(Cc1ccccc1)CC2)c1c(F)cccc1F	-4.6	-22.2	i	-1.31
O=C(Nc1nc(-c2ccccc2)cs1)NC1CCCCC1	10.9*	39.1	i	-0.58
O=C(O)c1cccnc1Sc1ccccc1	-5.1	-35.1	i	-0.03
